Data from PubChem BioAssay (EPA / NIEHS).
Inconclusive results are not listed. The source made the active and inactive calls. The calls were made as follows: active = hit-call score of the fitted dose curve at least 0.9, where 1 is the maximum; inconclusive = response in the unintended direction; inactive = score below 0.9.

biological target: Retinoic acid receptor RXR-alpha (Homo sapiens) (UniProt P19793); assay: ATG_RXRa_TRANS: Attagene TRANS-FACTORIAL HepG2 Assay for human Retinoid X Receptor alpha (RXRa) (AID 2283012)
Sequence (P19793 whole entry, looked up): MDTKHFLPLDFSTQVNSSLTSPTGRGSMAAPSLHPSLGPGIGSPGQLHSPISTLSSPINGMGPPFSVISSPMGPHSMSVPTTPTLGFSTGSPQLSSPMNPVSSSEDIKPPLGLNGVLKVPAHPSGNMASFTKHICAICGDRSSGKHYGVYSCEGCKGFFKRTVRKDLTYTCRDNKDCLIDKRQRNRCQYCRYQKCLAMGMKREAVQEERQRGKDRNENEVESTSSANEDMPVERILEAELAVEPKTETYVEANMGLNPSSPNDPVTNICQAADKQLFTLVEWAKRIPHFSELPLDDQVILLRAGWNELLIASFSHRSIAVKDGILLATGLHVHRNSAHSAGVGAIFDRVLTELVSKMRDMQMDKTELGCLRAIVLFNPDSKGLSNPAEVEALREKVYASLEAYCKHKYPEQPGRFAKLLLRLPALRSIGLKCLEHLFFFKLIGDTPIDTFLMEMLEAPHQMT
Experimental: ATG_TRANS is a cell-based, multiplexed-readout assay that uses HepG2, a human liver cell line, with measurements taken at 24 hours after chemical dosing in a 24-well plate.ATG_RXRa_TRANS is one of 30 assay component(s) measured or calculated from the ATG_TRANS assay. It is designed to make measurements of mRNA induction, a form of inducible reporter, as detected with fluorescence intensity signals by Reverse transcription polymerase chain reaction (RT-PCR) and Capillary electrophoresis technology.Data from the assay component ATG_RXRa_TRANS was analyzed into 1 assay endpoint. This assay endpoint, ATG_RXRa_TRANS, was analyzed in the positive analysis fitting direction relative to DMSO as the negative control and baseline of activity. Using a type of inducible reporter, measures of mRNA for gain-of-signal activity can be used to understand the reporter gene at the transcription factor-level as they relate to the gene RXRA. Furthermore, this assay endpoint can be referred to as a primary readout, because this assay has produced multiple assay endpoints where this one serves a reporter gene function. To generalize the intended target to other relatable targets, this assay endpoint is annotated to the nuclear receptor intended target family, where the subfamily is non-steroidal.
Human liver HepG2 cells are transiently transfected with multiple reporter transcription units (MRTUs) in 6-well plates using FuGene 6 reagent (Roche; 3 ml FuGene/1 mg DNA). The MRTU constructs are regulated by a cis-regulating element (promoter). […] A major difference between the CIS and TRANS system is that in CIS activities of endogenous TFs are measured, whereas the TRANS assay evaluates changes in activities of exogenous, chimeric NR-Gal4 proteins. […] At the end of 24 hour incubation, total RNA was isolated using TriZol reagent (Invitrogen). The isolated RNA is then reverse-transcribed using oligo(dT) primer and Mo-MLV reverse transcriptase (Invitrogen) with DNAse I (Ambion) treatment for 30 min. The one-tenth of the produced cDNA was amplified by PCR using Taq DNA polymerase (Invitrogen) and two reporter sequence-specific primers. The PCR products were fluorescently labeled by primer extension with 6-arboxyfluorescein (6-FAM) 5'-labeled reporter sequence-specific primer (2 min at 95 C, 20 s at 68 C and 10 min at 72 C) and these products were digested with 5U of HpaI (New England Biolabs) for 2h at 37 C. The fragments were purified using Qiaquick PCR columns (Qiagen), analyzed on an ABI 3130xL genetic analyzer (Applied Biosystems) with peak positions identified by using a set of X-rhodamine (ROX)-labeled MapMarker1000 molecular weight standards (BioVentures). The raw capillary electrophoresis data was processed using Attagraph software (Attagene).

Question: Cc1c(COC(=O)[C@@H]2[C@H](/C=C(\Cl)C(F)(F)F)C2(C)C)cccc1-c1ccccc1 was tested. Which outcome did it give?
Answer: The outcome was “inactive”.

Question: For CCCCOCN(C(=O)CCl)c1c(CC)cccc1CC, which outcome is on record?
Answer: Its outcome is “inactive”.

Question: Which outcome does the source give for COC(=O)N(C(=O)N1CO[C@@]2(C(=O)OC)Cc3cc(Cl)ccc3C2=N1)c1ccc(OC(F)(F)F)cc1 here?
Answer: The outcome was “inactive”.

Question: With CC(C)Nc1nc(Cl)nc(NC(C)C)n1 as the compound, how does the outcome read?
Answer: Its outcome is “inactive”.

Question: How did the outcome turn out when CC(C)N1C(=O)c2ccccc2NS1(=O)=O was run?
Answer: The outcome was “inactive”.

Question: Which outcome does the source give for CCCN(CC)CC1COC2(CCC(C(C)(C)C)CC2)O1 (stereo not given) here?
Answer: The outcome was “inactive”.

Question: For C=CCOC(=O)C(C)(C)OC(=O)c1cc(-n2c(=O)cc(C(F)(F)F)n(C)c2=O)ccc1Cl, which outcome is on record?
Answer: The outcome was “inactive”.

Question: How did the outcome turn out when Cc1nc(N(C)C)nc(OC(=O)N(C)C)c1C was run?
Answer: Its outcome is “inactive”.

Question: Which outcome does the source give for COc1ccc(-c2ccccc2)cc1NNC(=O)OC(C)C here?
Answer: The outcome was “inactive”.

Question: How did the outcome turn out when CC(C)NC(=O)N1CC(=O)N(c2cc(Cl)cc(Cl)c2)C1=O was run?
Answer: The outcome was “inactive”.

Question: With CCOc1nc(C(Cl)(Cl)Cl)ns1 as the compound, how does the outcome read?
Answer: Its outcome is “inactive”.

Question: How did the outcome turn out when CS(=O)(=O)c1cc(C(F)(F)F)ccc1C(=O)c1cnoc1C1CC1 was run?
Answer: Its outcome is “inactive”.

Question: For Nc1c(Cl)c(Cl)nc(C(=O)O)c1Cl, which outcome is on record?
Answer: The outcome was “inactive”.

Question: Which outcome does the source give for CC1(C)C(C=C(Cl)Cl)C1C(=O)OC(C#N)c1cccc(Oc2ccccc2)c1 (stereo not given) here?
Answer: Its outcome is “inactive”.

Question: Which outcome does the source give for Nc1c(Cl)c(F)nc(OCC(=O)O)c1Cl here?
Answer: Its outcome is “inactive”.

Question: For N#CN=C1SCCN1Cc1ccc(Cl)nc1, which outcome is on record?
Answer: The outcome was “inactive”.

Question: O=C1C2CC=CCC2C(=O)N1SC(Cl)(Cl)Cl (stereo not given) was tested. Which outcome did it give?
Answer: Its outcome is “inactive”.

Question: CCOP(=O)(OCC)Oc1nc(Cl)c(Cl)cc1Cl was tested. Which outcome did it give?
Answer: The outcome was “inactive”.

Question: How did the outcome turn out when Clc1cccc(C(Cl)(Cl)Cl)n1 was run?
Answer: Its outcome is “inactive”.

Question: For CC(C)Oc1cccc(NC(=O)c2ccccc2C(F)(F)F)c1, which outcome is on record?
Answer: Its outcome is “inactive”.

Question: With Cc1cc(C)nc(Nc2ccccc2)n1 as the compound, how does the outcome read?
Answer: The outcome was “inactive”.

Question: For CNC(=O)N(C)c1nnc(C(C)(C)C)s1, which outcome is on record?
Answer: The outcome was “inactive”.

Question: Which outcome does the source give for CSC(=O)c1c(C(F)F)nc(C(F)(F)F)c(C(=O)SC)c1CC(C)C here?
Answer: Its outcome is “inactive”.

Question: CCSC(=O)N1CCCCCC1 was tested. Which outcome did it give?
Answer: Its outcome is “inactive”.

Question: CC1(C)CCC(=Cc2ccc(Cl)cc2)C1(O)Cn1cncn1 (stereo not given) was tested. Which outcome did it give?
Answer: The outcome was “inactive”.

Question: OC(c1ccc(Cl)cc1)(c1ccc(Cl)cc1)C(Cl)(Cl)Cl was tested. Which outcome did it give?
Answer: Its outcome is “inactive”.

Question: How did the outcome turn out when COCc1cnc(C2=NC(C)(C(C)C)C(=O)N2)c(C(=O)O)c1 (stereo not given) was run?
Answer: Its outcome is “inactive”.

Question: Which outcome does the source give for CNC(=O)Oc1cccc2ccccc12 here?
Answer: The outcome was “inactive”.

Question: Which outcome does the source give for CC(C)C1(C)N=C(c2ncccc2C(=O)O)NC1=O (stereo not given) here?
Answer: The outcome was “inactive”.

Question: How did the outcome turn out when O=C(Nc1ccccc1-c1ccc(Cl)cc1)c1cccnc1Cl was run?
Answer: The outcome was “inactive”.

Question: How did the outcome turn out when CCC(C)n1c(=O)[nH]c(C)c(Br)c1=O (stereo not given) was run?
Answer: The outcome was “inactive”.

Question: For COC(=O)c1c(C(F)F)nc(C(F)(F)F)c(C2=NCCS2)c1CC(C)C, which outcome is on record?
Answer: Its outcome is “inactive”.

Question: Which outcome does the source give for COc1cc(Cl)c(OC)cc1Cl here?
Answer: The outcome was “inactive”.

Question: Which outcome does the source give for CC(C)N1C(=O)N(c2ccccc2)CSC1=NC(C)(C)C here?
Answer: Its outcome is “inactive”.

Question: Which outcome does the source give for COCC(=O)N(c1c(C)cccc1C)C(C)C(=O)OC (stereo not given) here?
Answer: The outcome was “inactive”.

Question: How did the outcome turn out when Clc1nc(Cl)nc(Nc2ccccc2Cl)n1 was run?
Answer: The outcome was “inactive”.

Question: Which outcome does the source give for CCOc1nc(F)cc2nc(S(=O)(=O)Nc3c(Cl)cccc3Cl)nn12 here?
Answer: The outcome was “inactive”.

Question: For CCOc1cc(C(C)(C)C)ccc1C1COC(c2c(F)cccc2F)=N1 (stereo not given), which outcome is on record?
Answer: Its outcome is “inactive”.

Question: Which outcome does the source give for CCCC(=NOCC)C1=C(O)CC(CC(C)SCC)CC1=O (stereo not given) here?
Answer: Its outcome is “inactive”.

Question: How did the outcome turn out when COc1cc(OC)nc(NC(=O)NS(=O)(=O)c2ncccc2OCC(F)(F)F)n1 was run?
Answer: Its outcome is “inactive”.
